Where a name gives a salt, the structure may show the parent alone. ± gives the standard deviation or the standard deviation of the averaged measurements.
Key:
Conditions in all cases: 25 µM; exposure: 24-48 hpf
[1] = test system: Danio rerio Tg(wt1b:EGFP) embryo, pronephros; experiment: glomerular separation, fold change vs DMSO control; higher = glomeruli further apart (abnormal)
Method in brief: (§1)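 Distances and angles describing the pronephros were computed by a Fiji macro from 16 reference points set manually on maximum projections of dorsal images. These images came from dechorionated Tg(wt1b:EGFP) zebrafish embryos held in agarose-filled 96-well plates after exposure to 25 μM compound in 0.5% DMSO, in HEPES-buffered E3 with 0.003% PTU, from 24 to 48 hpf at 28.5°C. Any value more than 2 SD from the feature mean was excluded. Features are stated as fold change relative to the mean of same-day DMSO-treated embryos.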

[2] = test system: Danio rerio Tg(wt1b:EGFP) embryo, pronephros; experiment: glomerular width (mean of left and right), fold change vs DMSO control; higher = wider glomerulus
Method in brief: as §1

[3] = test system: Danio rerio Tg(wt1b:EGFP) embryo, pronephros; experiment: fraction of imaged embryos annotated as normal kidney; higher = less nephrotoxic; extreme values may be limits of the assay
Method in brief: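 The value given is the share of embryos in each treatment scored as having a normal kidney. To obtain it, dechorionated Tg(wt1b:EGFP) zebrafish embryos were treated from 24 to 48 hpf at 28.5°C with 25 μM compound in 0.5% DMSO, in 5 mM HEPES-buffered E3 with 0.003% PTU. Pronephroi were imaged by widefield fluorescence (470 nm, 10 z-slices), and every embryo was annotated by hand from maximum projections.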

[4] = test system: Danio rerio Tg(wt1b:EGFP) embryo, pronephros; experiment: pronephric angle neck segment to proximal convoluted tubule (mean of left and right), fold change vs DMSO control; higher = larger pronephric angle
Method in brief: as §1

Row | Structure (SMILES) | glomerular separation [1] | glomerular width [2] | fraction of imaged embryos annotated as normal kidney [3] | pronephric angle neck segment [4]
1 | CN1CC2c3ccccc3Oc3ccc(Cl)cc3C2C1 (stereo unspecified) [Asenapine maleate] | 0.806 ± 0.35 | 0.991 ± 0.088 | 0.583 | 0.7772 ± 0.0031
2 | COC(=O)[C@H]1[C@H]2C[C@@H]3c4[nH]c5cc(OC)ccc5c4CCN3C[C@H]2C[C@@H](OC(=O)c2cc(OC)c(OC)c(OC)c2)[C@@H]1OC [Reserpine] | 0.705 ± 0.29 | 0.995 ± 0.061 | 0.917 | 1.0157 ± 3.5e-05
3 | CC(N/C(=N\C#N)Nc1ccncc1)C(C)(C)C (stereo unspecified) [Pinacidil] | 0.881 ± 0.21 | 1.05 ± 0.1 | 0.727 | 1.01 ± 0.036
4 | Clc1ccc(COC(Cn2ccnc2)c2ccc(Cl)cc2Cl)c(Cl)c1 (stereo unspecified) [Miconazole] | 3.42 ± 1.6 | 0.865 ± 0.069 | 0.0909 | 1.481 ± 0.012
5 | CCN(CC)C(=O)Nc1ccc(OCC(O)CNC(C)(C)C)c(C(C)=O)c1 (stereo unspecified) [Celiprolol hydrochloride] | 0.729 ± 0.21 | 1.03 ± 0.018 | 0.833 | 0.964 ± 0.046
6 | Cc1c(NC(C)C)c(=O)n(-c2ccccc2)n1C [Isopyrin hydrochloride] | 1.1 ± 0.6 | 1.04 ± 0.016 | 0.917 | 0.974 ± 0.022
7 | O=c1oc2ccccc2c(O)c1Cc1c(O)c2ccccc2oc1=O [Dicumarol] | 0.799 ± 0.23 | 0.772 ± 0.025 | 0.9 | 1.14 ± 0.08
8 | COC(=O)C1=C(C)NC(C)=C(C(=O)OC)C1c1ccccc1[N+](=O)[O-] [Nifedipine] | 1.1 ± 0.54 | 1.05 ± 0.077 | 0 | 1.33 ± 0.09
9 | CCOC(=O)C1=C(COCCN)NC(C)=C(C(=O)OC)C1c1ccccc1Cl (stereo unspecified) [Amlodipine] | 0.923 ± 0.2 | 1.03 ± 0.085 | 1 | 0.983 ± 0.029
10 | CCCc1ncc(C[n+]2ccccc2C)c(N)n1 [Amprolium hydrochloride] | 1.14 ± 0.19 | 0.936 ± 0.042 | 1 | 1 ± 0.018
11 | CN1CCC[C@@H]1CCO[C@](C)(c1ccccc1)c1ccc(Cl)cc1 [Clemastine fumarate] | 0.925 ± 0.57 | 1.01 ± 0.058 | 0.818 | 0.9686 ± 0.0025
12 | CC(=O)OCC(=O)[C@@]1(OC(C)=O)[C@@H](C)C[C@H]2[C@@H]3C[C@H](F)C4=CC(=O)C=C[C@]4(C)[C@@]3(F)[C@@H](O)C[C@@]21C [Diflorasone Diacetate] | 1.52 ± 0.52 | 1.32 ± 0.052 | 0.727 | 0.973 ± 0.059
13 | C=CCc1ccccc1OCC(O)CNC(C)C (stereo unspecified) [Alprenolol hydrochloride] | 0.823 ± 0.28 | 1 ± 0.074 | 0.833 | 1.07 ± 0.015
14 | CC(=O)Oc1cc(C(C)C)c(OCCN(C)C)cc1C [Moxisylyte hydrochoride] | 0.853 ± 0.24 | 1.03 ± 0.0053 | 0.917 | 0.977 ± 0.068
15 | O=C(O)CN(CCN(CC(=O)O)CC(=O)O)CCN(CC(=O)O)CC(=O)O [Pentetic acid] | 1.23 ± 0.47 | 0.98 ± 0.017 | 0.917 | 0.9888 ± 0.0057
16 | CCCN(CCC)CCc1cccc2c1CC(=O)N2 [Ropinirole hydrochloride] | 1.34 ± 0.63 | 0.908 ± 0.044 | 0.75 | 0.991 ± 0.037
17 | CC(N)CCCC(C)(C)O (stereo unspecified) [Heptaminol hydrochloride] | 1.19 ± 0.48 | 1 ± 0.044 | 0.75 | 0.971 ± 0.023
18 | NCC[C@H](O)C(=O)N[C@@H]1C[C@H](N)[C@@H](O[C@H]2O[C@H](CN)[C@@H](O)[C@H](O)[C@H]2O)[C@H](O)[C@H]1O[C@H]1O[C@H](CO)[C@@H](O)[C@H](N)[C@H]1O [Amikacin hydrate] | 1.13 ± 0.48 | 1.02 ± 0.028 | 0.667 | 1.04 ± 0.02
19 | CC(COc1ccccc1)N(CCCl)Cc1ccccc1 (stereo unspecified) [Phenoxybenzamine hydrochloride] | 1.05 ± 0.59 | 0.834 ± 0.03 | 0.583 | 1.15 ± 0.036
20 | CCSc1ccc2c(c1)N(CCCN1CCN(C)CC1)c1ccccc1S2 [Thiethylperazine dimalate] | 0.677 ± 0.22 | 1.054 ± 0.0092 | 0.833 | 0.9766 ± 0.0079
21 | Cc1cc2c(s1)Nc1ccccc1N=C2N1CCN(C)CC1 [Olanzapine] | 0.786 ± 0.41 | 0.925 ± 0.034 | 0.917 | 1.01 ± 0.041
22 | CC(=O)OCC(=O)[C@@]1(O)CC[C@H]2[C@@H]3CCC4=CC(=O)C=C[C@]4(C)[C@@]3(F)[C@@H](O)C[C@@]21C [Isoflupredone acetate] | 1.22 ± 0.63 | 1.21 ± 0.017 | 0.583 | 1.014 ± 0.0048
23 | CC(CN(C)C)C(C)(O)Cc1ccc(Cl)cc1 (stereo unspecified) [Clobutinol hydrochloride] | 1.4 ± 0.46 | 0.945 ± 0.026 | 0.75 | 0.979 ± 0.034
24 | CCCCCN(C)CCC(O)(P(=O)(O)O)P(=O)(O)O [Ibandronate sodium] | 0.837 ± 0.21 | 1.06 ± 0.025 | 0.833 | 0.981 ± 0.048
25 | CC(Oc1ccccc1)C(=O)N[C@@H]1C(=O)N2[C@@H]1SC(C)(C)[C@@H]2C(=O)O (stereo partly specified) [Phenethicillin potassium salt] | 0.88 ± 0.24 | 0.963 ± 0.057 | 0.667 | 0.989 ± 0.028
26 | O=C(O)Cc1ccccc1Nc1c(Cl)cccc1Cl [Diclofenac sodium] | 3.78 ± 1.9 | 0.492 ± 0.031 | 0 | 1.63 ± 0.018
27 | C[N+](C)(C)CCOC(N)=O [Carbachol] | 0.868 ± 0.25 | 1 ± 0.013 | 0.667 | 1.01 ± 0.047
28 | N#Cc1ccc(C(c2ccc(C#N)cc2)n2cncn2)cc1 [Letrozole] | 1.1 ± 0.4 | 1.023 ± 0.0059 | 0.917 | 0.938 ± 0.014
29 | CC[N+](C)(CC)CCOC(=O)C1c2ccccc2Oc2ccccc21 [Methantheline bromide] | 0.979 ± 0.45 | 0.996 ± 0.029 | 0.917 | 1.045 ± 0.0066

— the supplement of paper PMC7366291
